From PubChem BioAssay (Tox21)
Results filed as inconclusive are left out. Activity calls are given as the source filed them. Unless noted, the call rests on the fitted dose curve.

molecular target: Beta-2 adrenergic receptor (Homo sapiens) (UniProt P07550); assay: Adrenergic beta2 receptor (ADRB2) small molecule agonists, cell-based qHTS assay (AID 1963593); settings: CHO-ADRB2 cells, cAMP HTRF, 30 min; series mostly up to 92.4 µM; activation: at the top concentration;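 further: CHO cells stably overexpressing human ADRB2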
How it was run: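 CHO cells stably over-expressing ADRB2 were plated overnight at 37C, then dosed with compounds plus a stimulation mix containing 100uM IBMX and 25uM Ro-20-1724 for 0.5hr at room temperature. cAMP was measured by HTRF competition, 1hr.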
On the % scale 0 is the no-effect control and ±100 the full control effect.

Beta-2 adrenergic receptor (Homo sapiens), sequence (P07550 whole entry, looked up): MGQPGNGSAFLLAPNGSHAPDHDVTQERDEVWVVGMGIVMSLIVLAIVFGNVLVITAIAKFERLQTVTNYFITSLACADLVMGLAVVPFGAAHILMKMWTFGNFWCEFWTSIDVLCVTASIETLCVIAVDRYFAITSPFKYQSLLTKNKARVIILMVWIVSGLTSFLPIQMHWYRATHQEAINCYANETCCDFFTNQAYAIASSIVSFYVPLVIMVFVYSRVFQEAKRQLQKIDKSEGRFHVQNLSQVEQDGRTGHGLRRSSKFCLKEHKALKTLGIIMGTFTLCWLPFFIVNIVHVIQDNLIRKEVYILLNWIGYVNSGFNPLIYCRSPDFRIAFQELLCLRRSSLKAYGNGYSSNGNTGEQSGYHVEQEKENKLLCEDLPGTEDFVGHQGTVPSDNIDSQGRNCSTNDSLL

Compound	activation	Potency
N#CCC(=O)O	-1.95% (inactive)	–
Nc1ncnc2c1ncn2[C@@H]1O[C@H](COP(=O)(O)O)[C@@H](O)[C@H]1O	7.99% [at 42.5 µM] (inactive)	–
C/C=C(\C)C(=O)OC/C=C(\C)CCC=C(C)C	0.662% (inactive)	–
CC(=O)/C=C/C1C(C)=CCC(C)C1(C)C (stereo not drawn)	2.2% (inactive)	–
Cc1cccc(C)c1NC(=O)CC12CCCN1CCC2	21.4% [at 42.5 µM] (inactive)	–
C=C(C)C(=O)OCCCCCCOC(=O)C(=C)C	-34% (inactive)	–
Cl/C(=C\n1cncn1)c1ccc(Cl)cc1Cl	3.26% [at 42.5 µM] (inactive)	–
COc1cc(C(=O)N2CCCCCCC2)cc(OC)c1OC	4.34% [at 42.5 µM] (inactive)	–
COC(=O)N[C@H](C(=O)N[C@@H](Cc1ccccc1)[C@@H](O)CN(Cc1ccc(-c2ccccn2)cc1)NC(=O)[C@@H](NC(=O)OC)C(C)(C)C)C(C)(C)C	1.93% [at 42.5 µM] (inactive)	–
COC(=O)Nc1nc2ccc(Sc3ccccc3)cc2[nH]1	–	inactive
CN1N=C(C(N)=O)CCC1=O	0.739% [at 42.5 µM] (inactive)	–
CCCCC(CC)CCC(CC(C)C)OS(=O)(=O)O (stereo not drawn)	1.06% (inactive)	–
CSc1cnccn1	1.74% (inactive)	–
CCCCCCCOC(=O)c1ccccc1C(=O)OCCCCCCC	-0.219% (inactive)	–
CC1CC(=O)CC(C)(C)C1 (stereo not drawn)	-13% (inactive)	–
O=[Si]=O	-31.2% (inactive)	–
CCCCCCCC(OC)OC	-18.7% [at 42.5 µM] (inactive)	–
NS(=O)(=O)c1cc2c(cc1Cl)NC(CC1CCCC1)NS2(=O)=O (stereo not drawn)	-1.87% [at 42.5 µM] (inactive)	–
N#CCc1cccc(C(F)(F)F)c1	-7.13% (inactive)	–
Clc1ccccc1-c1nc(-c2ccncc2)no1	-23.4% [at 42.5 µM] (inactive)	–
CC(=O)C(C)O (stereo not drawn)	2.91% (inactive)	–
CC(=O)c1ccc2c(c1)CCCC2	9.09% (inactive)	–
CCOc1cc(NC(C)=O)ccc1C(=O)OC	-2.79% [at 42.5 µM] (inactive)	–
CCCC(O)C(O)CO (stereo not drawn)	8.13% (inactive)	–
O=C(O)c1ccc(O)cc1O	11.6% (inactive)	–
C[Si](C)(C)Cl	-15.1% (inactive)	–
Cc1ccc2n[nH]nc2c1	5.69% (inactive)	–
CCCOC(=O)C(C)O (stereo not drawn)	3.22% (inactive)	–

molecular target: D(2) dopamine receptor (Homo sapiens) (UniProt P14416); assay: Dopamine D2 receptor (DRD2) small molecule agonists, cell-based qHTS assay (AID 1963594); settings: HEK293-DRD2 cAMP HTRF, agonist mode, 30 min; series mostly up to 92.4 µM; activation: at the top concentration; further: nearly all actives have a fitted effect of over 35% in size
How it was run: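 HEK293 cells stably expressing human DRD2, pre-treated with PDE inhibitor Ro20-1724 (0.1 mM final) and compound 10 min at room temperature, then stimulated with NKH477 (200nM […]) for 30 min. cAMP read by HTRF (665/620 nm).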

D(2) dopamine receptor (Homo sapiens), sequence (P14416 whole entry, looked up): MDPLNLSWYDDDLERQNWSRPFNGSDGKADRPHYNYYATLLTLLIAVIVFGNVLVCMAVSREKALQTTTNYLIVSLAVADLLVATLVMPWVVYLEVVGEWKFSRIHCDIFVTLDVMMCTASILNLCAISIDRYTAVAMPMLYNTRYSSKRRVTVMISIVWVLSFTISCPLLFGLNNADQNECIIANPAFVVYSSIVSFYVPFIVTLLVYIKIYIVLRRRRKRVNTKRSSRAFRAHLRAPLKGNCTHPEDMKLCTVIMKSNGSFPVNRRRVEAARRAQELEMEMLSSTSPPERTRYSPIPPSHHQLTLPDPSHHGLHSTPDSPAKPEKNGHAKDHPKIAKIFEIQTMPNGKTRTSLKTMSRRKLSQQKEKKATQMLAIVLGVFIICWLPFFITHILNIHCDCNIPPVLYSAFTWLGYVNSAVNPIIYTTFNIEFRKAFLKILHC

Compound	activation	Potency
OCCOc1ccc(OCCO)cc1	-7.08% (inactive)	–
N#CCC(=O)O	–	inactive
CCc1ccc(C)nc1	1.16% (inactive)	–
CN(C)c1ccc(/C=C/c2ccc([N+](=O)[O-])cc2)cc1	-5.78% [at 8.39 µM] (inactive)	–
C/C=C(\C)C(=O)OC/C=C(\C)CCC=C(C)C	-4.18% (inactive)	–
CC(=O)/C=C/C1C(C)=CCC(C)C1(C)C (stereo not drawn)	1.35% (inactive)	–
Cc1cccc(C)c1NC(=O)CC12CCCN1CCC2	6.92% [at 42.5 µM] (inactive)	–
CC(=O)N1CCN(c2ccc(O)cc2)CC1	-2.13% [at 42.5 µM] (inactive)	–
C=C(C)C(=O)OCCCCCCOC(=O)C(=C)C	-1.67% (inactive)	–
O=C1CCN(c2ccccc2)N1	-1.17% (inactive)	–
Cl/C(=C\n1cncn1)c1ccc(Cl)cc1Cl	-3.34% [at 42.5 µM] (inactive)	–
COc1cc(C(=O)N2CCCCCCC2)cc(OC)c1OC	-2.32% [at 42.5 µM] (inactive)	–
COC(=O)N[C@H](C(=O)N[C@@H](Cc1ccccc1)[C@@H](O)CN(Cc1ccc(-c2ccccn2)cc1)NC(=O)[C@@H](NC(=O)OC)C(C)(C)C)C(C)(C)C	-4.96% [at 42.5 µM] (inactive)	–
Clc1nc2ccccc2s1	-1.4% (inactive)	–
COC(=O)Nc1nc2ccc(Sc3ccccc3)cc2[nH]1	–	inactive
CN1N=C(C(N)=O)CCC1=O	1.03% [at 42.5 µM] (inactive)	–
CCCCC(CC)CCC(CC(C)C)OS(=O)(=O)O (stereo not drawn)	0.383% (inactive)	–
CSc1cnccn1	-3.51% (inactive)	–
CCCCCCCOC(=O)c1ccccc1C(=O)OCCCCCCC	4.11% (inactive)	–

Compound	activation	Potency
CC1CC(=O)CC(C)(C)C1 (stereo not drawn)	0.277% (inactive)	–
O=[Si]=O	-2.17% (inactive)	–
CCCCCCCC(OC)OC	-0.433% [at 42.5 µM] (inactive)	–
NS(=O)(=O)c1cc2c(cc1Cl)NC(CC1CCCC1)NS2(=O)=O (stereo not drawn)	-0.516% [at 42.5 µM] (inactive)	–
N#CCc1cccc(C(F)(F)F)c1	3.46% (inactive)	–
CC(C)(c1cc(Br)c(O)c(Br)c1)c1cc(Br)c(O)c(Br)c1	–	inactive
Clc1ccccc1-c1nc(-c2ccncc2)no1	-7.21% [at 42.5 µM] (inactive)	–
CC(=O)C(C)O (stereo not drawn)	-7.53% (inactive)	–
CO[Si](CCCNCCNCCN)(OC)OC	-3.62% (inactive)	–
CC(=O)c1ccc2c(c1)CCCC2	-0.264% (inactive)	–
Nc1c2ccccc2nc2ccccc12	–	inactive
NC(=O)c1cccc([N+](=O)[O-])c1	-2.75% (inactive)	–
CCOc1cc(NC(C)=O)ccc1C(=O)OC	1.39% [at 42.5 µM] (inactive)	–
CCCC(O)C(O)CO (stereo not drawn)	-5.86% (inactive)	–
O=C(O)c1ccc(O)cc1O	2.59% (inactive)	–
C[Si](C)(C)Cl	2.34% (inactive)	–
COC(=O)c1c(Cl)c(Cl)c(C(=O)OC)c(Cl)c1Cl	18.4% (inactive)	–
Cc1ccc2n[nH]nc2c1	-1.18% (inactive)	–
CCCOC(=O)C(C)O (stereo not drawn)	0.249% (inactive)	–

molecular target: D(2) dopamine receptor (Homo sapiens) (UniProt P14416); assay: Dopamine D2 receptor (DRD2) small molecule antagonists, cell-based qHTS assay (AID 1963595; active means well fitted inhibition curve with a large enough effect in the signal ratio in the repeat runs, with a control signal flat; the % refers to the signal ratio; further: potency means the concentration at half of the fitted maximal effect); settings: HEK293-DRD2 cAMP HTRF antagonist mode; series mostly up to 92.4 µM; activity change, negative = inhibition: at the top concentration
How it was run: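 DRD2-HEK293; 0.1 mM Ro20-1724; cpd 10 min RT; NKH477 200 nM + quinpirole 12 nM, 30 min RT; HTRF cAMP (cAMP-d2/anti-cAMP cryptate), 665/620 nm ratio after 1 h.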

Compound	activity change, negative = inhibition	Potency
OCCOc1ccc(OCCO)cc1	-0.174% (inactive)	–
N#CCC(=O)O	–	inactive
Nc1ncnc2c1ncn2[C@@H]1O[C@H](COP(=O)(O)O)[C@@H](O)[C@H]1O	–	944 nM (active)
CCc1ccc(C)nc1	-6.67% (inactive)	–
CN(C)c1ccc(/C=C/c2ccc([N+](=O)[O-])cc2)cc1	-2.29% [at 8.38 µM] (inactive)	–
CC(=O)/C=C/C1C(C)=CCC(C)C1(C)C (stereo not drawn)	1.67% (inactive)	–
CC(=O)N1CCN(c2ccc(O)cc2)CC1	8.51% [at 42.5 µM] (inactive)	–
C=C(C)C(=O)OCCCCCCOC(=O)C(=C)C	10.1% (inactive)	–
O=C1CCN(c2ccccc2)N1	-5.81% (inactive)	–
Cl/C(=C\n1cncn1)c1ccc(Cl)cc1Cl	-0.925% [at 42.5 µM] (inactive)	–
COc1cc(C(=O)N2CCCCCCC2)cc(OC)c1OC	-0.878% [at 42.5 µM] (inactive)	–
COC(=O)N[C@H](C(=O)N[C@@H](Cc1ccccc1)[C@@H](O)CN(Cc1ccc(-c2ccccn2)cc1)NC(=O)[C@@H](NC(=O)OC)C(C)(C)C)C(C)(C)C	-0.868% [at 42.5 µM] (inactive)	–
Clc1nc2ccccc2s1	-5.8% (inactive)	–
COC(=O)Nc1nc2ccc(Sc3ccccc3)cc2[nH]1	–	inactive
CCCCC(CC)CCC(CC(C)C)OS(=O)(=O)O (stereo not drawn)	-13.9% (inactive)	–
CSc1cnccn1	-11.6% (inactive)	–

Compound	activity change, negative = inhibition	Potency
CCCCCCCOC(=O)c1ccccc1C(=O)OCCCCCCC	-0.41% (inactive)	–
CC1CC(=O)CC(C)(C)C1 (stereo not drawn)	-0.803% (inactive)	–
CCCCCCCC(OC)OC	-1.63% [at 42.5 µM] (inactive)	–
N#CCc1cccc(C(F)(F)F)c1	4.8% (inactive)	–
CC(C)(c1cc(Br)c(O)c(Br)c1)c1cc(Br)c(O)c(Br)c1	–	inactive
CC(=O)C(C)O (stereo not drawn)	-24.3% (inactive)	–
CO[Si](CCCNCCNCCN)(OC)OC	-0.49% (inactive)	–
CC(=O)c1ccc2c(c1)CCCC2	-0.711% (inactive)	–
Nc1c2ccccc2nc2ccccc12	–	inactive
NC(=O)c1cccc([N+](=O)[O-])c1	-1.44% (inactive)	–
CCOc1cc(NC(C)=O)ccc1C(=O)OC	1.44% [at 42.5 µM] (inactive)	–
CCCC(O)C(O)CO (stereo not drawn)	1.93% (inactive)	–
O=C(O)c1ccc(O)cc1O	-3.49% (inactive)	–
COC(=O)c1c(Cl)c(Cl)c(C(=O)OC)c(Cl)c1Cl	–	inactive
Cc1ccc2n[nH]nc2c1	2.75% (inactive)	–
CCCOC(=O)C(C)O (stereo not drawn)	-4% (inactive)	–
